# According to PubChem BioAssay:
# Records with an inconclusive call do not appear. Active and inactive are the calls of the source. Rule as the data show it, unless noted: active = percent of DMSO control GFP below about 86%; inactive = the rest, inconclusive results apart.
# Tests used:
# [1] = yeast TOR pathway RPL19A-GFP modulators, primary screen, cell-based, S. cerevisiae, multiplex flow cytometry (AID 1862);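 also: lower values mimic rapamycin by blocking the RPL19A rise seen in DMSO cells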; settings: S. cerevisiae RPL19A-GFP strain, flow cytometry fluorescence, 3 h; at 10 µM; stronger effect = lower value
# [2] = modulators of MEP2-GFP levels in yeast, primary screen, S. cerevisiae, multiplex flow cytometry (AID 1867;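 active = GFP response, as percent of the DMSO control, above the screen-wide mean plus 3 SD, about 139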;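 also: median GFP channel fluorescence of barcode-gated MEP2-GFP cells measured by flow cytometry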); settings: S. cerevisiae MEP2-GFP strain, 3 h, at 10 µM, stronger effect = higher value, 100% means same as DMSO wells
# [3] = modulators of CIT2-GFP expression in yeast, primary screen, S. cerevisiae, GFP fusion, multiplex flow cytometry (AID 1870;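 active = percent response above a set limit, the screen-wide mean plus 3 SD, cut at about 130% in these data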;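 also: barcoded CIT2-GFP strain pooled with four other GFP strains with rapamycin as positive control; median GFP fluorescence per well over plate mean of DMSO wells so 100% = DMSO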); settings: 3 h, at 10 µM, stronger effect = higher value
# [4] = modulators of LAP4-GFP expression in yeast, primary screen, S. cerevisiae, multiplex flow cytometry (AID 1873;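 active = GFP signal, as percent of the solvent control, above the screen mean plus 3 SD, about 149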); settings: 3 h, at 10 µM, stronger effect = higher value
# [5] = modulators of AGP1-GFP expression in yeast TOR pathway, primary screen, cell-based, multiplex flow cytometry, S. cerevisiae (AID 1887;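 active = GFP signal above the screen-wide mean plus 3 SD, that is over about 124.5% of the solvent control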;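 also: AGP1-GFP fusion strain of S. cerevisiae within a five-strain barcoded multiplex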); settings: 3 h, at 10 µM, stronger effect = higher value
# [6] = inhibitors of CD8+ T cell-vesicle binding, pilot screen, LFA-1/ICAM-1 modulator project, MLPCN validation set, flow cytometry (AID 2523;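 active = response below a set limit, under 55% cells CD8-positive and vesicle-bound, and CD8 cells' 90th-percentile brightness under 279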;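 as to vesicle binding response: mean PE anti-B7-1 fluorescence of CD8+ cells relative to row control; 100% = QL9-loaded vesicles with DMSO vehicle in the same plate row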); settings: 2C mouse CD8+ T cells, at 7 µM, stronger effect = lower value; double positive events: measured here: CD8+/vesicle+ event percentage
# [7] = biological target: Integrin beta-1 (Homo sapiens) + Integrin alpha-4 (Homo sapiens) (UniProt P13612+P05556); test: inhibition of HUTS-21 binding to VLA-4, pilot screen, VLA-4 allosteric modulator project, U937 cells, HUTS-21 mAb, flow cytometry, validation set (AID 2674;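 active = inhibition above 50%, about 3 SD of the validation set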;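 also: antibody binding induced by the VLA-4 ligand LDV present at three times its Kd; 0% = LDV ligand with antibody and no compound and 100% = antibody without LDV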); settings: HUTS-21 LIBS mAb binding, at 6.7 µM, stronger effect = higher value, binding induced by LDV ligand
# Sequence of Integrin beta-1 (Homo sapiens) + Integrin alpha-4 (Homo sapiens) (P05556 whole entry, looked up): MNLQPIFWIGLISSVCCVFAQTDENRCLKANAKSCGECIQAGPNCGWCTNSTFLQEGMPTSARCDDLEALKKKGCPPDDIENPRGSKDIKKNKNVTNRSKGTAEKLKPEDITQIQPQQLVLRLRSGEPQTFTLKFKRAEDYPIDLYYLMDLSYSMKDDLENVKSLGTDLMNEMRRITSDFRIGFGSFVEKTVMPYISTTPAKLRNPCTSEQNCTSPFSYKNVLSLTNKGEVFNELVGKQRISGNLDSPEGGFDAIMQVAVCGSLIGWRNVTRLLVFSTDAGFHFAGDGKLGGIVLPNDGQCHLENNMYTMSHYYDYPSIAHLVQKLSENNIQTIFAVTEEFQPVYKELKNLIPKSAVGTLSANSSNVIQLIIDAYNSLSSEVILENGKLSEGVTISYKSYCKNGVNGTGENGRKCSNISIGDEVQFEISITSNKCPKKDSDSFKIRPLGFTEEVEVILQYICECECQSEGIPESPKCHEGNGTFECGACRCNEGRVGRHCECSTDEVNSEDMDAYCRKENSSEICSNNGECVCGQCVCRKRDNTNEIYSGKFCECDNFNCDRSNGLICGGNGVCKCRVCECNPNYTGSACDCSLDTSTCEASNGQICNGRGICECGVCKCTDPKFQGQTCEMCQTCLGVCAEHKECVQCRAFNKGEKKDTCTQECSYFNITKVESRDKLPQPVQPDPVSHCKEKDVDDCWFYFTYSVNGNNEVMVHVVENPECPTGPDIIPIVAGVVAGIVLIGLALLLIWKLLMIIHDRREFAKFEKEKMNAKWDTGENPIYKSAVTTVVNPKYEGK
# Sequence of Integrin beta-1 (Homo sapiens) + Integrin alpha-4 (Homo sapiens) (P13612 whole entry, looked up): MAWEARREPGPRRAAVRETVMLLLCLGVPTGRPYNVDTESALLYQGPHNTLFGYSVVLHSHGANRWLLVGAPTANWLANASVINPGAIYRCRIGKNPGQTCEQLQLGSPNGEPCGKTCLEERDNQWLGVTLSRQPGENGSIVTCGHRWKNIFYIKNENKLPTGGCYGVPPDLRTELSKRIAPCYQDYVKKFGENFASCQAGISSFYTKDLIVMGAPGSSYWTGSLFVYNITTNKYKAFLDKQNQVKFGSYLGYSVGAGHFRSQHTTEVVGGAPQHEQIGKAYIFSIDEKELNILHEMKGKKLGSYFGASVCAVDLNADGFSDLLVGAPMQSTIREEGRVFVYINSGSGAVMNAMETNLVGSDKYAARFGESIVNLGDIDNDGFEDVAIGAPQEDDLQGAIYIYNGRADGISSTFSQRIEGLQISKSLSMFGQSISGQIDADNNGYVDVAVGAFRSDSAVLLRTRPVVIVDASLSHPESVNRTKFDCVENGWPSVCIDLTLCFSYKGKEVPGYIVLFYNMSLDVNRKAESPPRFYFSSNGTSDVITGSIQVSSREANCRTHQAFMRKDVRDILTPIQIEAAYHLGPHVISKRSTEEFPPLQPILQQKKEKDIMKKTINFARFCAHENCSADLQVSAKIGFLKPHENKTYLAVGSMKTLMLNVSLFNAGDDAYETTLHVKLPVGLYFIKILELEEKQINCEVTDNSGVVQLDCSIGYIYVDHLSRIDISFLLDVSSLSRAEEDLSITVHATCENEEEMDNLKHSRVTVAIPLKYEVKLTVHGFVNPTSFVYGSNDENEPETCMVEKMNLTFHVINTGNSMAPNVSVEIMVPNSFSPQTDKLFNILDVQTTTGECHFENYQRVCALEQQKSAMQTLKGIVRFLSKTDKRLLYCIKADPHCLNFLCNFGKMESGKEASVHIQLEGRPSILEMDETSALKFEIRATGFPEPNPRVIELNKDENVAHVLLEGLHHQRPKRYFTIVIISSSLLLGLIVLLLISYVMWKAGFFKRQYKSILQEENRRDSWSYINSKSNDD
# [8] = superoxide lowering in aged yeast cells, pilot screen, validation compound set (AID 2706;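 active = superoxide response below 65% of plate, a cut near 3 SD across the whole screen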;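 also: yeast exposed to compound for one week at 30 degrees C before staining; 100% = mean of all compound wells on the same plate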); settings: S. cerevisiae aging, superoxide DHE fluorescence; at 10 µM; stronger effect = lower value
# [9] = biological target: Beta-adrenergic receptor kinase 1 (Homo sapiens) (UniProt P25098); test: GRK2 binders displacing RNA aptamer, biochemical, validation, human GRK2, bead flow cytometry (AID 488806;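 active = aptamer binding inhibition above 30%, about 3 SD of noise from non-fluorescent compounds; inactive = inhibition at or below 30%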); settings: bead-bound GRK2, FAM-aptamer displacement, at 10 µM, stronger effect = higher value
# Sequence of Beta-adrenergic receptor kinase 1 (Homo sapiens) (P25098 whole entry, looked up): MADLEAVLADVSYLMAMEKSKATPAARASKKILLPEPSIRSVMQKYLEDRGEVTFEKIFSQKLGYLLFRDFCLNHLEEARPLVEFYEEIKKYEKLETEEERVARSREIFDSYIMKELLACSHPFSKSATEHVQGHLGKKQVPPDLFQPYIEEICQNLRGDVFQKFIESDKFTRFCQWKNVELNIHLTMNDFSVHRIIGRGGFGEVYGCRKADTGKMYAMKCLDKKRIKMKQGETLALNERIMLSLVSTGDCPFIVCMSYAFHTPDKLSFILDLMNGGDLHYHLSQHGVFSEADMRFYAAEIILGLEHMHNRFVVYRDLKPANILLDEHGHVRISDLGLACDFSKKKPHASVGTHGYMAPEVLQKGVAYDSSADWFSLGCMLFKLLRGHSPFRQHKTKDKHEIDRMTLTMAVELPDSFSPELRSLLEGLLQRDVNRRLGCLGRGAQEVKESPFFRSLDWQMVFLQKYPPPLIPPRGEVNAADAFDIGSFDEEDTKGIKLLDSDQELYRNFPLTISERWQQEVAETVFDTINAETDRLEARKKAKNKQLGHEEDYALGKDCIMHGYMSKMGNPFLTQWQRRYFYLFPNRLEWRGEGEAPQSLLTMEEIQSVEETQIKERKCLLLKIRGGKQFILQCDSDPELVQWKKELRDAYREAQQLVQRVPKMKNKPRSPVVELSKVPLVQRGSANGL
# [10] = biological target: Beta-2 adrenergic receptor (Homo sapiens) (UniProt P07550); test: beta2AR agonists driving receptor internalization, pilot screen, cell-based, FAP fluorogen, flow cytometry, validation set (AID 504459;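 active = percent response above 42, roughly 3 SD of non-fluorescent test compounds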;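 also: agonist-driven loss of surface beta2AR via internalization measured by FAP dye flow cytometry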); settings: Am2.2-beta2AR cells, FAP surface receptor flow cytometry; at 10 µM; stronger effect = higher value
# Sequence of Beta-2 adrenergic receptor (Homo sapiens) (P07550 whole entry, looked up): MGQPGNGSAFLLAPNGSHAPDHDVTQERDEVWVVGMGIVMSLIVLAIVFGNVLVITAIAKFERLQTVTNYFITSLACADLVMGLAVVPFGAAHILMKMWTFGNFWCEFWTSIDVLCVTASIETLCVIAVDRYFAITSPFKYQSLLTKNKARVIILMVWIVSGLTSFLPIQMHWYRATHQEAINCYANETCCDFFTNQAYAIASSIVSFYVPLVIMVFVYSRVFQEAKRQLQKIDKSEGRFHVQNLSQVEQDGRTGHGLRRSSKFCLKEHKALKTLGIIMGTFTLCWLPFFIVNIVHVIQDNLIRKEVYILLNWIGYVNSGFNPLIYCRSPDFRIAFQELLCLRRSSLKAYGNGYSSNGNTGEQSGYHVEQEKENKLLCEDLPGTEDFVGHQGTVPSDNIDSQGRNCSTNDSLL
# [11] = biological target: AP-2 complex subunit beta (Homo sapiens) (UniProt P63010); test: inhibitors of arrestin peptide binding to AP2, pilot screen, biochemical, validation set, GST-AP2 beads, flow cytometry (AID 504541;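 active = inhibition above 54%, about 3 SD of non-fluorescent compounds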;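 also: AP2 carries R879A mutation and is captured from E. coli lysate; bead-bound FITC arrestin peptide fluorescence measuring arrestin peptide binding to AP2; 0% = DMSO wells and 100% = excess unlabeled arrestin peptide control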); settings: FITC arrestin peptide, at 10 µM, stronger effect = higher value, AP2 beta2 appendage fragment, R879A mutant
# Sequence of AP-2 complex subunit beta (Homo sapiens) (P63010 whole entry, looked up, the tested form may be a part, one chain of several): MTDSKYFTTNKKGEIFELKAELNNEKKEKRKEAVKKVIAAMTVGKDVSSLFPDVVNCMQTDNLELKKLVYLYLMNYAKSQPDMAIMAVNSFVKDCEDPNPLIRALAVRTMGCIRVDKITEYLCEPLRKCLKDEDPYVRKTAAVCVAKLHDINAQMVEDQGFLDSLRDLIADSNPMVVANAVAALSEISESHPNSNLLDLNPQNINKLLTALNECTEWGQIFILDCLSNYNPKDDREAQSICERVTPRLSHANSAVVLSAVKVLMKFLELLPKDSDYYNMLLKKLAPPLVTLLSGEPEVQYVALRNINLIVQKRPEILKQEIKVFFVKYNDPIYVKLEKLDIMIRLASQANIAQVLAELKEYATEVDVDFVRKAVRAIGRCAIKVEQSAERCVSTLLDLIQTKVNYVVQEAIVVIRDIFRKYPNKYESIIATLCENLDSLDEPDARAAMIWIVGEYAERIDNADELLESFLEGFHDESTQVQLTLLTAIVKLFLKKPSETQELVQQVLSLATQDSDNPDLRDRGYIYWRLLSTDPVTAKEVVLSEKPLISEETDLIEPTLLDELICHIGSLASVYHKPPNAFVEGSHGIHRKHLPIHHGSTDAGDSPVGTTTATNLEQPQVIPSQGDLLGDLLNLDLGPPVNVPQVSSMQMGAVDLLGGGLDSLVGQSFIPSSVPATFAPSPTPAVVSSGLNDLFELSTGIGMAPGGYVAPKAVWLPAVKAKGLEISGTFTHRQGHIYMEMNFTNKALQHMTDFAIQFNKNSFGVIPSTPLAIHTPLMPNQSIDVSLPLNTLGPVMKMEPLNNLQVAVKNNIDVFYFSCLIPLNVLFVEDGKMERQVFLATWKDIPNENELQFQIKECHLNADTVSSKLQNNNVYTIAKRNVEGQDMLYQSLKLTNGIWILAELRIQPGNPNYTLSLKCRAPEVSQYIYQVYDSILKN
# [12] = yeast V-ATPase proton transport modulators, S. cerevisiae, pHLuorin, HTS validation (AID 504600; in the data active = response above about 15%;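 also: plate controls were DMSO for no effect and reference compound for full effect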); settings: S. cerevisiae pHLuorin cytosolic pH, at 10 µM, stronger effect = higher value
# [13] = test system: anti-desmoglein-3 scFv antibody binding to human DSG3; test: inhibitors of anti-DSG3 scFv binding to DSG3, pilot screen, biochemical, validation compound set, bead-based, flow cytometry (AID 588368;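 active = binding below the plate cutoff, the plate median minus 3 SD, with a reading above zero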;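 also: signal is the median channel fluorescence of bead-bound GFP antibody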); settings: Protein G beads, DSG3-Fc, scFv-GFP binding, at 10 µM, stronger effect = lower value
# [14] = inhibitors of fungal efflux pumps CDR1, CDR2, MDR1, pilot screen, validation compound set, multiplex, phenotypic (AID 588506;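 active = efflux inhibition above 0.42, the validation set average plus 4 SD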;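 also: Nile Red retained in cells so higher fluorescence means more efflux inhibition; 0 = negative control wells and 1 = enniatin B 25 µM full block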); settings: S. cerevisiae pump-expressing triplex, Nile Red efflux flow cytometry; at 10 µM; stronger effect = higher value; the pumps come from Candida albicans
# [15] = biological target: ATP-binding cassette sub-family B member 6 (Homo sapiens) (UniProt Q9NP58); test: ABCB6 transporter inhibitors, pilot screen, K562-ABCB6 cells, flow cytometry, validation set (AID 588550;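 active = inhibition above the screen-wide mean plus 3 SD, about 51%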;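 also: 0% = DMSO wells and 100% = benzethonium chloride 70 µM positive control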); settings: K562-ABCB6 porphyrin accumulation, 1 h, at 10 µM, stronger effect = higher value
# Sequence of ATP-binding cassette sub-family B member 6 (Homo sapiens) (Q9NP58 whole entry, looked up): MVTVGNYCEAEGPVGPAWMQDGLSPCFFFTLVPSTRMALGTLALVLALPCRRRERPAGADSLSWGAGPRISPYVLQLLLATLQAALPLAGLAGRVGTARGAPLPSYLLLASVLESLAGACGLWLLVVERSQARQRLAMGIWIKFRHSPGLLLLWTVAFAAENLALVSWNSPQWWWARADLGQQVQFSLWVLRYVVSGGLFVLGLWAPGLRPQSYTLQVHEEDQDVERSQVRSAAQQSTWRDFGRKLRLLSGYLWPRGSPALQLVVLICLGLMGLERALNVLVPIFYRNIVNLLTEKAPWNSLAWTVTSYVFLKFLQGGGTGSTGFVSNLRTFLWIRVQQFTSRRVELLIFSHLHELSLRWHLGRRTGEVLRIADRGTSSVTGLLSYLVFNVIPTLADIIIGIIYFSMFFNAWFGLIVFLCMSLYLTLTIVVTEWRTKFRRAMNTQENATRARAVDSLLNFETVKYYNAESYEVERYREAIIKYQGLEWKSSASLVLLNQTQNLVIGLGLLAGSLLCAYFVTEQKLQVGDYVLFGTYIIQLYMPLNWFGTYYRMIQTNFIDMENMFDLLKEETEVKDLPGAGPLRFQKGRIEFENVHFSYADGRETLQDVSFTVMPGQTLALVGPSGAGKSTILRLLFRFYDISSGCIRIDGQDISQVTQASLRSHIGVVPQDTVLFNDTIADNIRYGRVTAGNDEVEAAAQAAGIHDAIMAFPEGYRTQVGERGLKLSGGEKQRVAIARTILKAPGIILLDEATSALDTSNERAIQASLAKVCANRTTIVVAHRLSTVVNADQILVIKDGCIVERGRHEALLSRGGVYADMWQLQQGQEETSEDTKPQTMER
# [16] = promoters of myeloid differentiation in arrested cells, primary screen, cell-based, GFP/MAC1 double positive, flow cytometry, validation set (AID 588685;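 active = differentiation response of at least 50%, scaled between solvent and reference control, from cells with both markers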;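 also: compound exposure lasts four days before antibody staining and flow analysis; 0% = DMSO wells and 100% = 5 µM fulvestrant positive control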); settings: ER-HoxA9 marrow cells, stronger effect = higher value, normalized: vehicle 0, fulvestrant 100
SMILES,percent of DMSO control GFP [1],GFP response vs DMSO [2],percent response of DMSO control [3],GFP response vs DMSO [4],"GFP response, % of DMSO [5]",double positive events [6] [%],vesicle binding response [6],inhibition [7],superoxide response (% of plate) [8],aptamer binding inhibition [9],response [10],inhibition [11],response [12],binding (% of control) [13],efflux inhibition (fraction of control) [14],inhibition [15],differentiation response [16]
COc1ccc(C2NC(C(=O)O)Cc3c2[nH]c2ccccc32)cc1CN1CCN(c2ccc(F)cc2)CC1 (stereo not drawn),104% (inactive),98.3% (inactive),113% (inactive),102% (inactive),104% (inactive),63.4,242% (inactive),-0.45% (inactive),94.5% (inactive),-6% (inactive),6.62% (inactive),-4.95% (inactive),2.85% (inactive),102% (inactive),-0.07 (inactive),1% (inactive),1.22% (inactive)
CC(C)Oc1ccc2c(=O)c(-c3ccccc3)coc2c1,86.5% (inactive),101% (inactive),106% (inactive),83.1% (inactive),94% (inactive),66.7,209% (inactive),-7.12% (inactive),94.6% (inactive),0% (inactive),1.13% (inactive),2.38% (inactive),1.01% (inactive),101% (inactive),-0.53 (inactive),13% (inactive),-5.73% (inactive)
COc1ccc(/C=C\c2nc(=O)c3ccccc3o2)cc1,111% (inactive),100% (inactive),101% (inactive),81.5% (inactive),96.7% (inactive),64.1,360% (inactive),6.81% (inactive),108% (inactive),5% (inactive),2.1% (inactive),0.71% (inactive),8.52% (inactive),98% (inactive),-0.01 (inactive),3% (inactive),6.11% (inactive)
CC1(C)CC(O)(CNCc2ccc3c(c2)OCO3)CCO1 (stereo not drawn),103% (inactive),102% (inactive),101% (inactive),106% (inactive),105% (inactive),66.2,192% (inactive),15.9% (inactive),104% (inactive),1% (inactive),-24.4% (inactive),44.7% (inactive),-2.49% (inactive),104% (inactive),-0.04 (inactive),2% (inactive),0.92% (inactive)
